The values below come from the supplement of paper PMC10849652.

About 7,900 targets were measured; listed, in parts, are those with a hit and a random draw of the rest. About 0.6% of all pairs of compound and target were hits. A number with no mark means an inactive call.

Chain of UniProt P68366 (P68366 whole entry, looked up): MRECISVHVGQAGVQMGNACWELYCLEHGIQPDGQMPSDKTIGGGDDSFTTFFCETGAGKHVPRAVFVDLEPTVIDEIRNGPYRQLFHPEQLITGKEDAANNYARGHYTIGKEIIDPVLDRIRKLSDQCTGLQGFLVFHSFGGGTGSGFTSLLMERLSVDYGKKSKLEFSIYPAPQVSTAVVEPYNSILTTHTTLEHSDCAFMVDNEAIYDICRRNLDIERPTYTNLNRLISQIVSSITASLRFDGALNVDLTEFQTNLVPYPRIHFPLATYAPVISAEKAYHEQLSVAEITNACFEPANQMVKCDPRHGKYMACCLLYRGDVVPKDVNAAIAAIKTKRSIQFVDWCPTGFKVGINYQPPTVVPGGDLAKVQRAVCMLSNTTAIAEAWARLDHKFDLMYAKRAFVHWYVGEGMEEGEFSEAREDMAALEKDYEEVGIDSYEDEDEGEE
Chain of UniProt Q9Y5Z9 (Q9Y5Z9 whole entry, looked up): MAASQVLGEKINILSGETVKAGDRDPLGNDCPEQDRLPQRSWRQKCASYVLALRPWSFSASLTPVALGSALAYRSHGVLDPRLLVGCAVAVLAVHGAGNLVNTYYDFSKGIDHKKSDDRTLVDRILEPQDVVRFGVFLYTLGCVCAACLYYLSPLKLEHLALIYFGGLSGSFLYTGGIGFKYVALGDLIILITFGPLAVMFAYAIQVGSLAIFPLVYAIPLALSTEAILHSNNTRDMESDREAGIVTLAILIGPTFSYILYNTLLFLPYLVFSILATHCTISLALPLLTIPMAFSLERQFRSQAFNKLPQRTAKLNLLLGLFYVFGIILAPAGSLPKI
Chain of UniProt Q7Z7G8 (Q7Z7G8 whole entry, looked up): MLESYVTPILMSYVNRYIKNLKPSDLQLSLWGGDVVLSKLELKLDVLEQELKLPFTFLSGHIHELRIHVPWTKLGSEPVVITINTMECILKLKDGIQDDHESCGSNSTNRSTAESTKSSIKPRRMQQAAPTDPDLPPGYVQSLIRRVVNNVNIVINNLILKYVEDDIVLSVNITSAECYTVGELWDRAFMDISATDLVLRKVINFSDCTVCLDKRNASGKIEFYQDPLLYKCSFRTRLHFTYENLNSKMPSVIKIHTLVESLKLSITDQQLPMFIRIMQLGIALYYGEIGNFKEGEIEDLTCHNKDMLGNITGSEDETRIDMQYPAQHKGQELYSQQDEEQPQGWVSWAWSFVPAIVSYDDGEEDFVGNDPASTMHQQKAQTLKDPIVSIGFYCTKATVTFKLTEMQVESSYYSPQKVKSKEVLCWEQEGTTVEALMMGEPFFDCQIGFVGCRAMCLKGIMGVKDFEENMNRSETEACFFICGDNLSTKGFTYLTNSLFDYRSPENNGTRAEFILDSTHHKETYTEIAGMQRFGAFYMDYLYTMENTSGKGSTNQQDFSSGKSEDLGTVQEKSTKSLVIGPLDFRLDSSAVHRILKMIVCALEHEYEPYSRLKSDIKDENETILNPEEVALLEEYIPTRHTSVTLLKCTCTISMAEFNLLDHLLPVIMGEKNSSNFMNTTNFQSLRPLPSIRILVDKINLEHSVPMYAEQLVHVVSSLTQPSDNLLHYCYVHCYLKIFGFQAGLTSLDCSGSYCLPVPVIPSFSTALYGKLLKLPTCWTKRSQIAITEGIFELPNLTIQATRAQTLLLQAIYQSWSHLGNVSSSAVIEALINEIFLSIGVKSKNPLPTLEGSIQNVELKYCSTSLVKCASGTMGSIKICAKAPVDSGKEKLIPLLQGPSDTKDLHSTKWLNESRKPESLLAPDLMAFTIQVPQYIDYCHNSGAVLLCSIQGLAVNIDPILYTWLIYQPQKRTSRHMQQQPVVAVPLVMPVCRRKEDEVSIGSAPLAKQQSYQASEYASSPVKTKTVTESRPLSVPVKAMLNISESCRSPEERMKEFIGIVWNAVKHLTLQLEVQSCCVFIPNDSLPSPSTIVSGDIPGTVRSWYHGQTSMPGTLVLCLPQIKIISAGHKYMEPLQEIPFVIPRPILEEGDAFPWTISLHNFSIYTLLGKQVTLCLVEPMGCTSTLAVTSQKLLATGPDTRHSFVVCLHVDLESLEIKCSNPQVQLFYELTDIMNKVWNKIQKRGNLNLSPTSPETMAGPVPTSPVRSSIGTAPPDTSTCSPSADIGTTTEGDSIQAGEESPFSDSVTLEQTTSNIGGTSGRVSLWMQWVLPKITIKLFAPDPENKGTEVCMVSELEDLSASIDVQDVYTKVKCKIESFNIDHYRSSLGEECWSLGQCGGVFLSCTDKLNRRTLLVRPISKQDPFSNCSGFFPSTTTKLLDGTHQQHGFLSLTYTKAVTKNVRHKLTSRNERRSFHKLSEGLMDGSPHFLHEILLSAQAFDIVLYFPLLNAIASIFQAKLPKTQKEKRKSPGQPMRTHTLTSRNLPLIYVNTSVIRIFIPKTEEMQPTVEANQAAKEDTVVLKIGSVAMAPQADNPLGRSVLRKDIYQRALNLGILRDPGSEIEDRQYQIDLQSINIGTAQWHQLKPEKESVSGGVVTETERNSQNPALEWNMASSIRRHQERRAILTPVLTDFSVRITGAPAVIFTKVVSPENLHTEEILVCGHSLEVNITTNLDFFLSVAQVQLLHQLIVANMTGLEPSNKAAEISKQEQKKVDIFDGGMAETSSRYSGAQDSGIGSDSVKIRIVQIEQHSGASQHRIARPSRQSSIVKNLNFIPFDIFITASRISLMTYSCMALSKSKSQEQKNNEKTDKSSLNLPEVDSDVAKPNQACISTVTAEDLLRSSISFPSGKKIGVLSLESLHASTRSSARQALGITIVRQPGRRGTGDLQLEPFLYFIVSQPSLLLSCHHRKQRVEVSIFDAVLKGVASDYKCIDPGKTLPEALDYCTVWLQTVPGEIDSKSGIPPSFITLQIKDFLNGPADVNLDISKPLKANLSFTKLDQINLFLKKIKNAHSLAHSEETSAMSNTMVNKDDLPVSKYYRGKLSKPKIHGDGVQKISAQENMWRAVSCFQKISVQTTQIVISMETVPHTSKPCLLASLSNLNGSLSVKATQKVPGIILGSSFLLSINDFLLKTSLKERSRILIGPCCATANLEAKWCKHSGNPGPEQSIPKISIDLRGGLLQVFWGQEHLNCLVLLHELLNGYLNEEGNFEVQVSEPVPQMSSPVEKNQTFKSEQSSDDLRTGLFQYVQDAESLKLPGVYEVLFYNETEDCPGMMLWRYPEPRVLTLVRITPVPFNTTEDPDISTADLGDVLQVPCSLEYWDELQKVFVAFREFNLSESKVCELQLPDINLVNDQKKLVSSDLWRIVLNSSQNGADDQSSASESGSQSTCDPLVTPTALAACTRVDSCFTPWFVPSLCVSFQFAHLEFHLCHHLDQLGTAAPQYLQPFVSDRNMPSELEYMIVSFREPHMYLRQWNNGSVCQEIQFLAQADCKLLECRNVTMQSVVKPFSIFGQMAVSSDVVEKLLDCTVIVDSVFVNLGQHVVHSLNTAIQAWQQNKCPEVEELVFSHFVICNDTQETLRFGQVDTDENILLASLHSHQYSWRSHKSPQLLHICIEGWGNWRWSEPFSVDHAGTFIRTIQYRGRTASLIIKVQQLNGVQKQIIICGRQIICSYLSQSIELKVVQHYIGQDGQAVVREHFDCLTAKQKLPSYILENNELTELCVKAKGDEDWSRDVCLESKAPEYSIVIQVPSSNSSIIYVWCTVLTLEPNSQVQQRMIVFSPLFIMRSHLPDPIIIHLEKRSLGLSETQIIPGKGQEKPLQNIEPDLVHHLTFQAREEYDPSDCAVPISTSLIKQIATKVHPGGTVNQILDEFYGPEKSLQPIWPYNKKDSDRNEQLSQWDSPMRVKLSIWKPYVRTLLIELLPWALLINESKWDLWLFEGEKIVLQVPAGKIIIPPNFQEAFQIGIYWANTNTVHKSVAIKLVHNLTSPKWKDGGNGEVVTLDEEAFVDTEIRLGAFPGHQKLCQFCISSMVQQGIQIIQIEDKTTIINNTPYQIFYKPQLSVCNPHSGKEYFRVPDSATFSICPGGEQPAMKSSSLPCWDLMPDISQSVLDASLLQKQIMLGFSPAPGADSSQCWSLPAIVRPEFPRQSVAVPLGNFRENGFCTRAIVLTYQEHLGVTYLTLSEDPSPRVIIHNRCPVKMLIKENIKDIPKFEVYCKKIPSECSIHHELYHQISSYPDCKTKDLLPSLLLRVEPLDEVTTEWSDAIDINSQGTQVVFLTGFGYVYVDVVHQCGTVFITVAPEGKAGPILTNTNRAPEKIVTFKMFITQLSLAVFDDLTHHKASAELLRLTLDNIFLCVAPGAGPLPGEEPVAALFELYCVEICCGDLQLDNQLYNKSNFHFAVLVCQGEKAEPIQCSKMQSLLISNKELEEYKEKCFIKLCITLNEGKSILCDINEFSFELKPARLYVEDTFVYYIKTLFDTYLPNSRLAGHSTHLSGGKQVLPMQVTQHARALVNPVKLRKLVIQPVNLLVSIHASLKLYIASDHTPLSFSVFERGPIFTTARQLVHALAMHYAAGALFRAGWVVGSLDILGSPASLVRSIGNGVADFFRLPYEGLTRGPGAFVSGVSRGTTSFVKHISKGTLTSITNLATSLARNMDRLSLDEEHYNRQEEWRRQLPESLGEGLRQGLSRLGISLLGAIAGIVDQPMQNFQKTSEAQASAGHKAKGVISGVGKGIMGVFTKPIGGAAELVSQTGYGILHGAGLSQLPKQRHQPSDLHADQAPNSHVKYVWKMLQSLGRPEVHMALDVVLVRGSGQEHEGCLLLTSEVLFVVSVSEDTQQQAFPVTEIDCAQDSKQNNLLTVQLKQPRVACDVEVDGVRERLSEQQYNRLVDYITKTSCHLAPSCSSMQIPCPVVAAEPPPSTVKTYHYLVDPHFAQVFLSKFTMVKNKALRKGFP
Chain of UniProt Q6PID6 (Q6PID6 whole entry, looked up): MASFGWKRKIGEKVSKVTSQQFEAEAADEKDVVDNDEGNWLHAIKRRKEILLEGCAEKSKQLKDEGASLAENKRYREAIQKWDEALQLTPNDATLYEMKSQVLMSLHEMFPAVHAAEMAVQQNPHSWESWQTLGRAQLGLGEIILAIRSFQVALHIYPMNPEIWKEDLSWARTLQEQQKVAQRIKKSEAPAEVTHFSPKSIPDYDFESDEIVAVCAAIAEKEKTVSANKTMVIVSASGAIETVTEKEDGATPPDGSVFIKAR

Compound in the first assay: CN(CCOC1=CC=C(C=C1)C[C@H]2C(=O)NC(=O)S2)C3=CC=CC=N3 (racemic) [rosiglitazone]
Put plainly: log2 fold change, soluble protein after heating vs DMSO (PISA); higher = thermal stabilisation; K562 cells, 10 uM, 30 min; active = over 0.2 and 3.5 SD of the protein, either way, in both replicates (recomputed). In outline: (§1)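 Soluble protein was quantified by TMTpro 16plex LC-MS/MS after channel sums were equalised. It was obtained as the supernatant after 21,000xg for 90 min from pooled aliquots of K562 cells (2×10^6 cells/mL, 10 μM compound, 30 min) heated for 3 min across 48°C-58°C and extracted in PBS with 0.5% NP-40 at 4°C. Thermal stability values are relative to control samples and come from duplicates. They are given as log2 fold changes.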
For the target VPS11 (UniProt Q9H270), the log2 fold change is 0.077.

TXNL4B (UniProt Q9NX01): the log2 fold change is 0.056.

Consider USP3 (UniProt Q9Y6I4), for which the log2 fold change was 0.094.

Consider TRIM4 (UniProt Q9C037), for which the log2 fold change is 0.021.

In the case of TMEM128 (UniProt Q5BJH2), the log2 fold change is 0.032.

With VPS53 isoform 4 (UniProt Q5VIR6), the log2 fold change is 0.023.

With VPS37A (UniProt Q8NEZ2), the log2 fold change is 0.021.

TUBA4A (UniProt P68366): the log2 fold change was 0.023.

As for UBA52 (UniProt P62987), the log2 fold change is -0.151.

For the target VPS28 (UniProt Q9UK41), the log2 fold change was 0.102.

For UNC119B (UniProt A6NIH7), the log2 fold change is 0.001.

Consider TRMT61A (UniProt Q96FX7), for which the log2 fold change is -0.105.

Turning to WNK1 isoform 7 (UniProt Q9H4A3), the log2 fold change was 0.015.

Turning to TSPAN13 (UniProt O95857), the log2 fold change was 0.

TTI2 (UniProt Q6NXR4): the log2 fold change was -0.01.

For the target TTC33 (UniProt Q6PID6), the log2 fold change was 0.035.

UTP3 (UniProt Q9NQZ2): the log2 fold change is -0.41.

Regarding UBE3B (UniProt Q7Z3V4), the log2 fold change was 0.179.

Consider VPS13B (UniProt Q7Z7G8), for which the log2 fold change was 0.011.

As for TMEM70 (UniProt Q9BUB7), the log2 fold change was 0.021.

Take UBE4B isoform 4 (UniProt O95155): the log2 fold change is 0.05.

With VPS72 isoform 2 (UniProt Q15906), the log2 fold change is 0.041.

For the target UBIAD1 (UniProt Q9Y5Z9), the log2 fold change is 0.044.

As to TRIM44 (UniProt Q96DX7), the log2 fold change was 0.035.

UGDH (UniProt O60701): the log2 fold change is -0.034.

Turning to TRABD (UniProt Q9H4I3), the log2 fold change is 0.001.

For the target UBXN8 (UniProt O00124), the log2 fold change was 0.259.

Consider WEE1 (UniProt P30291), for which the log2 fold change was 0.072.

For UCHL5 isoform 3 (UniProt Q9Y5K5), the log2 fold change was 0.062.

Regarding UFM1 (UniProt P61960), the log2 fold change is 0.029.

Regarding TSC2 (UniProt P49815), the log2 fold change was -0.052.

Consider TMEM9B (UniProt Q9NQ34), for which the log2 fold change was 0.037.

In the case of VKORC1 (UniProt Q9BQB6), the log2 fold change was 0.033.

For TMEM179B (UniProt Q7Z7N9), the log2 fold change is -0.027.

Compound in a further assay: CN1C2=C(C3=C1C(=O)N(N=C3)CC4=CC(=CC=C4)N)SC(=C2)S(=O)C
Described as above. In outline:
as §1
As to VPS11 (UniProt Q9H270), the log2 fold change was 0.03.

For the target TXNL4B (UniProt Q9NX01), the log2 fold change is 0.051.

Take USP3 (UniProt Q9Y6I4): the log2 fold change is -0.077.

As for TMEM128 (UniProt Q5BJH2), the log2 fold change was -0.033.

Regarding VPS53 isoform 4 (UniProt Q5VIR6), the log2 fold change was 0.016.

As for VPS37A (UniProt Q8NEZ2), the log2 fold change was 0.025.

Regarding TUBA4A (UniProt P68366), the log2 fold change is -0.168.

For the target VDAC1 (UniProt P21796), the log2 fold change is -0.022.

Consider VPS28 (UniProt Q9UK41), for which the log2 fold change is -0.038.

For UNC119B (UniProt A6NIH7), the log2 fold change is 0.004.

Turning to TRMT61A (UniProt Q96FX7), the log2 fold change is 0.099.

Take WNK1 isoform 7 (UniProt Q9H4A3): the log2 fold change is -0.001.

Consider TSPAN13 (UniProt O95857), for which the log2 fold change is -0.036.

TTI2 (UniProt Q6NXR4): the log2 fold change is 0.03.

In the case of TTC33 (UniProt Q6PID6), the log2 fold change was -0.048.

For the target UTP3 (UniProt Q9NQZ2), the log2 fold change is 0.165.

On to ULBP1 (UniProt Q9BZM6), for which the log2 fold change is 0.007.

As to UBE3B (UniProt Q7Z3V4), the log2 fold change is -0.007.

In the case of VPS13B (UniProt Q7Z7G8), the log2 fold change was -0.053.

Regarding TMEM70 (UniProt Q9BUB7), the log2 fold change is -0.048.

With UBE4B isoform 4 (UniProt O95155), the log2 fold change is -0.003.

As for VPS72 isoform 2 (UniProt Q15906), the log2 fold change is 0.043.

With UBIAD1 (UniProt Q9Y5Z9), the log2 fold change was -0.094.

With TRIM44 (UniProt Q96DX7), the log2 fold change is -0.069.

Take UGDH (UniProt O60701): the log2 fold change was -0.113.

Regarding UBXN8 (UniProt O00124), the log2 fold change was 0.147.

For WEE1 (UniProt P30291), the log2 fold change is 0.046.

For the target UFM1 (UniProt P61960), the log2 fold change is -0.062.

For VKORC1 (UniProt Q9BQB6), the log2 fold change was 0.03.

Compound in a further assay: CN1CCC(CNc2ccc3ncc(-c4cccc(OC(F)(F)F)c4)n3n2)CC1
The assay is described as above. The essentials:
as §1
Turning to VPS11 (UniProt Q9H270), the log2 fold change was -0.244.

Take TXNL4B (UniProt Q9NX01): the log2 fold change was -0.053.

Consider USP3 (UniProt Q9Y6I4), for which the log2 fold change was -0.379 (active).

As to TRIM4 (UniProt Q9C037), the log2 fold change was 0.294.

As to VPS53 isoform 4 (UniProt Q5VIR6), the log2 fold change is -0.128.

For VPS37A (UniProt Q8NEZ2), the log2 fold change is 0.054.

With TUBA4A (UniProt P68366), the log2 fold change is -0.261 (active).

For VDAC1 (UniProt P21796), the log2 fold change is 0.055.

With UBA52 (UniProt P62987), the log2 fold change is 0.369.

With VPS28 (UniProt Q9UK41), the log2 fold change is -0.139.

With UNC119B (UniProt A6NIH7), the log2 fold change was 0.047.

For TRMT61A (UniProt Q96FX7), the log2 fold change was -0.001.

As for WNK1 isoform 7 (UniProt Q9H4A3), the log2 fold change was 0.019.

Consider TSPAN13 (UniProt O95857), for which the log2 fold change is -0.003.

Consider TTC33 (UniProt Q6PID6), for which the log2 fold change was 0.138.

Consider UTP3 (UniProt Q9NQZ2), for which the log2 fold change was 0.092.

In the case of VPS13B (UniProt Q7Z7G8), the log2 fold change is -0.109.

TMEM70 (UniProt Q9BUB7): the log2 fold change was -0.288 (active).

Regarding UBE4B isoform 4 (UniProt O95155), the log2 fold change is -0.079.

As to UBIAD1 (UniProt Q9Y5Z9), the log2 fold change is -0.041.

Take TRIM44 (UniProt Q96DX7): the log2 fold change was 0.041.

Regarding UGDH (UniProt O60701), the log2 fold change is -0.106.

Take TRABD (UniProt Q9H4I3): the log2 fold change is 0.228.

With UBXN8 (UniProt O00124), the log2 fold change was -0.297.

For the target WEE1 (UniProt P30291), the log2 fold change was 0.195.

On to TSC2 (UniProt P49815), for which the log2 fold change is -0.041.

With TMEM9B (UniProt Q9NQ34), the log2 fold change is -0.054.

In the case of VKORC1 (UniProt Q9BQB6), the log2 fold change was -0.09.

For TMEM179B (UniProt Q7Z7N9), the log2 fold change was -0.128.
